According to PubChem BioAssay AID489039 (National Center for Advancing Translational Sciences (NCATS), 2010):
Records with an inconclusive call do not appear. Active and inactive are the calls of the source. Calls follow the shape of the dose curve; as a rule, active = well fitted inhibition curve with a large enough effect; inconclusive = small, poorly fitted or top-dose-only effect, or effect the other way; inactive = no such curve, though single readings can be large or run the other way.

Target: Nuclear receptor ROR-alpha (Homo sapiens) (UniProt P35398)
Test: ROR alpha selectivity assay for inhibitors of ROR gamma transcriptional activity
Details: Drosophila S2 Gal4-RORalpha UAS-luciferase, 20 h; series mostly up to 92.2 µM
Source text: NIH Molecular Libraries Probe Production Network [MLPCN] NIH Chemical Genomics Center [NCGC] MLPCN Grant: R03 DA026211-01 Assay Provider: Dan Littman, New York University Assay Overview: The retinoic acid-related orphan receptor (ROR) gamma is a transcription factor that has a central role in the differentiation of Th17 cells, a subset of T helper cells that secrete the inflammatory cytokines IL-17A, IL-17F, and IL-22. Th17 cells have been implicated in graft versus host disease, autoimmune disease and asthma. RORgamma is induced in naive T helper cells in the presence of TGF-beta combined with IL-6, IL-21, or IL-23, and thereafter directs the expression of the Th17 lineage cytokines. To identify nonselective inhibitors, a Drosophila Schneider cell line was stably transfected with two vectors: a gene expressing a fusion of the Gal4 DNA binding domain and the transactivation domain of the ROR alpha, under the control of the metallothionine promoter and a Photinus luciferase reporter regulated by the Gal4 binding site enhancer, UAS. […] Small molecule inhibitors that inhibit RORgamma and RORalpha, or components common to both, will be active in both assays and thus scored as nonselective.
Assay Protocol Summary: For screening, 600 cells in 4 uL/well were dispensed into white solid 1536-well plates (Grenier) using a solenoid-based dispenser. Following transfer of 23 nL compound or DMSO vehicle by a pin tool, the plates were incubated 1 hr at ambient temperature, and 1 uL/well copper sulfate (700 uM final concentration) was added. The plates were centrifuged 15 s at 1000 RPM and incubated 20 hr at ambient temperature. After addition of 1.5 uL Photinus luciferase detection reagent, the plates were incubated 10 min at ambient temperature and then read by an ViewLux (Perkin Elmer) to detect luminescence.

| Compound | Potency | activity change, negative = inhibition |
| --- | --- | --- |
| COc1cc(O)c(C(CC(=O)N2CCC(c3ccccc3)CC2)c2ccc3c(c2)OCO3)c(OC)c1 (stereo not given) | inactive |  |
| Cc1cc(C)n(-c2nc(SCC(=O)O)c3c4c(sc3n2)CCCC4)n1 | 18.2 µM (active) |  |
| COc1cc(O)c(C(CC(=O)NC2CCC(C)CC2)c2ccc3c(c2)OCO3)c(OC)c1 (stereo not given) | inactive |  |
| COc1ccc2nc(NNC(=O)COc3ccccc3)sc2c1 | 6.45 µM (active) |  |
| C[C@@H]1[C@H](C)CC[C@]2(C(=O)O)CC[C@]3(C)C(=CC[C@@H]4[C@@]5(C)CC[C@H](O)C(C)(C)[C@H]5CC[C@]43C)[C@@H]12 | 18.2 µM (active) |  |
| COc1cc(C)nc(-n2nc(C)cc2OC)n1 | 8.12 µM (active) |  |
| O=C(NC(=S)Nc1nc(-c2ccccc2)cs1)c1cccnc1 | 32.3 µM (active) |  |
| COc1cc(O)c(C(CC(=O)N2CCC[C@@H](C)C2)c2ccc3c(c2)OCO3)c(OC)c1 (stereo not given in full) | inactive |  |
| CC1=C(\C=C/C(C)=C/C=C\C(C)=C\C(=O)O)C(C)(C)CCC1 |  | 18.6% [at 20 µM] (inactive) |
| Cc1ccc(OCCCC(=O)Nc2nc3ccccc3[nH]2)cc1 | 8.12 µM (active) |  |
| CCOc1ncccc1C(=O)OCC(=O)Nc1ccc(-c2nc3ccc(C)cc3s2)cc1 | 7.24 µM (active) |  |
| COCOc1cc(OC)cc(OC)c1C(CC(=O)N1CC(C)CC(C)C1)c1ccc2c(c1)OCO2 (stereo not given) | inactive |  |
| COc1ccc(CNC(=O)[C@H](Cc2ccccc2)NC(=O)C2CCN(C(=O)[C@@H]3CCCN3C(=O)OC(C)(C)C)CC2)cc1 | inactive |  |
| COc1ccc(C(CC(=O)N2CCCC(C)C2)c2c(O)cc(OC)cc2OC)cc1 (stereo not given) | inactive |  |
| COc1cc(O)c(C(CC(=O)NC2CCCc3ccccc32)c2ccc3c(c2)OCO3)c(OC)c1 (stereo not given) | inactive |  |
| COc1cc(OC)c(C(c2ccccc2)C(C)(C)C(=O)N2CC(C)CC(C)C2)c(OC)c1 (stereo not given) | 16.2 µM (active) |  |
| Cc1nn(-c2cc(C)c3ccccc3n2)c2c1C1C(C2)C1(C)C (stereo not given) | 8.12 µM (active) |  |
| O=S(=O)(c1ccc(NC(=S)N/N=C/c2ccc(Oc3ccccc3)cc2)cc1)N1CCOCC1 | 2.57 µM (active) |  |
| COc1cc(O)c(C(CC(=O)N2CC(C)NC(C)C2)c2ccc3c(c2)OCO3)c(OC)c1 (stereo not given) | inactive |  |
| COc1cc(O)c(C(CC(=O)N2CCCC(C)(C)C2)c2ccc3c(c2)OCO3)c(OC)c1 (stereo not given) | inactive |  |
